Measurements published in PubChem BioAssay (NCI).
About 79,000 compounds went through this panel and 15% of them were active in at least one assay; those are over-represented in the sample as a whole. Unmarked numbers belong to inactive results. Active and inactive are the calls of the source. No stated cut-off is given here; in the data, active means growth inhibition above about 70%; inactive means the rest.

Experiments:
[1] = NCI Yeast Anticancer Drug Screen. Data for the rad50 strain (AID 155);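 further: 0% = growth of vehicle-only cultures of the same strain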; conditions: S. cerevisiae rad50 strain growth inhibition, active compounds read high
In short: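 Compounds were tested on a yeast strain with an engineered DNA damage repair alteration; the reported value is growth inhibition normalised to vehicle treatment.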

[2] = NCI Yeast Anticancer Drug Screen. Data for the mec2-1 strain (AID 157); conditions: S. cerevisiae mec2-1 strain, active compounds read high
In short: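 Cells of the genetically defined mec2-1 yeast strain are incubated with test compound. Inhibition of growth is calculated against vehicle-treated controls.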

[3] = NCI Yeast Anticancer Drug Screen. Data for the sgs1 mgt1 strain (AID 161);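 further: 0% = growth of cultures given vehicle only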; conditions: S. cerevisiae sgs1 mgt1 strain, active compounds read high
In short: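 Test agents were incubated with a DNA-repair-mutant yeast strain. Growth was then read and compared against vehicle-treated controls.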

[4] = NCI Yeast Anticancer Drug Screen. Data for the cln2 rad14 strain (AID 165);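 further: 0% = growth equal to vehicle treated cultures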; conditions: S. cerevisiae cln2 rad14 strain, active compounds read high
In short: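 The screen exposed genetically defined yeast (cln2 rad14) to test compounds and scored growth inhibition relative to vehicle-treated controls.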

[5] = NCI Yeast Anticancer Drug Screen. Data for the bub3 strain (AID 167); conditions: S. cerevisiae bub3 mutant strain, active compounds read high
In short: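 Growth of a checkpoint-deficient yeast mutant is measured after compound exposure. Values represent inhibition relative to vehicle.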

[6] = NCI Yeast Anticancer Drug Screen. Data for the mlh1 rad18 strain (AID 175); conditions: S. cerevisiae mlh1 rad18 strain growth inhibition, active compounds read high
In short: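 Compound-treated yeast growth, normalised to vehicle controls. Strain bears defined DNA repair mutations.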

[7] = at 5.0 µM (retest, dose inferred, filed as 0.5)
[8] = at 50.0 µM (retest, dose inferred, filed as 5.0)

SMILES | growth inhibition [1, 7] | growth inhibition [1, 8] | growth inhibition ([1]; at 50.0 µM) | growth inhibition [2, 7] [%] | growth inhibition [2, 8] | growth inhibition ([2]; at 50.0 µM) | growth inhibition [3, 7] | growth inhibition [3, 8] | growth inhibition ([3]; at 50.0 µM) | growth inhibition [4, 7] | growth inhibition [4, 8] | growth inhibition ([4]; at 50.0 µM) | growth inhibition [5, 7] | growth inhibition [5, 8] | growth inhibition ([5]; at 50.0 µM) | growth inhibition [6, 7] | growth inhibition [6, 8] | growth inhibition ([6]; at 50.0 µM)
CCCC(O)CNCc1ccc(N(C)C)cc1 (stereo not given) | -2% | 7% | 30.1% | -3 | 6% | -4.1% | -3% | -29% | 75.6% (active) | 6% | 3% | 63.9% | -1% | 5% | 46.7% | -17% | 16% | 41.8%
c1ccc(N=c2sc3ccccc3sc2=Nc2ccccc2)cc1 | 94% (active) | 32% | 51% | 56 | 50% | 32.4% | 71% (active) | 60% | 21.8% | 96% (active) | 69% | 59.5% | 93% (active) | 76% (active) | 31.7% | 93% (active) | 56% | -16%
CN(CCC1CCCCC1)CCC1CCCCC1 | 21% | 89% (active) | 97.9% (active) | 9 | 72% (active) | 80.3% (active) | 35% | 97% (active) | 97.2% (active) | 14% | 73% (active) | 77.6% (active) | 30% | 97% (active) | 96.5% (active) | 11% | 89% (active) | 93.6% (active)
COc1cccc(C2c3cc4c(cc3OC(N3CCCC3)C2c2ccccc2)OCO4)c1O (stereo not given) | 24% | 98% (active) | 8.35% | 19 | 99% (active) | 13% | -2% | 95% (active) | 29.4% | -7% | 96% (active) | 13.2% | 6% | 95% (active) | 26.4% | 18% | 98% (active) | 32.2%
COC(=O)CCC(C)C1CCC2C3CCC4CC(SC(=N)N)CCC4(C)C3CC(O)C12C (stereo not given) | 95% (active) | 99% (active) | 99.1% (active) | 23 | 99% (active) | 99.7% (active) | 98% (active) | 99% (active) | 99.7% (active) | 63% | 99% (active) | 99.2% (active) | 99% (active) | 99% (active) | 99.3% (active) | 84% (active) | 99% (active) | 99.4% (active)
OCCSC(=S)Nc1ccc(Cl)c(Cl)c1 | 47% | 99% (active) | 99.6% (active) | 10 | 100% (active) | 99.7% (active) | 78% (active) | 100% (active) | 99.8% (active) | 0% | 99% (active) | 99.5% (active) | 44% | 99% (active) | 99.8% (active) | 85% (active) | 99% (active) | 99.5% (active)
CCCCCCN(CCCCCC)CCC(=O)c1ccc2cc(Cl)c3ccccc3c2c1 | 29% | 90% (active) | 78.4% (active) | -28 | 95% (active) | 82% (active) | 33% | 95% (active) | 78.2% (active) | 3% | 88% (active) | 31.8% | 5% | 94% (active) | 33.2% | 17% | 91% (active) | 87.8% (active)
COC(=O)C(=O)C(C(=O)C(=O)Nc1ccc(C)cc1C)c1nc2ccccc2[nH]c1=O (stereo not given) | 21% | 21% | 17% | 8 | 8% | 20.8% | -2% | -2% | 39.2% | 5% | 5% | -57.3% | -6% | -6% | 34% | 7% | 7% | 49.8%
COc1ccccc1C(=O)c1c(C(=O)O)ccc2ccccc12 | -2% | -17% | 3.8% | -6 | -28% | 6.9% | -3% | -25% | 7.75% | -17% | -3% | 27.6% | -10% | -5% | 13.7% | -4% | -1% | 48.6%
COc1ccc(/C(C#N)=C/c2ccncc2)cc1 | 1% | 28% | 73.2% (active) | -49 | 14% | 39.2% | -2% | 28% | 68% | 4% | 23% | 46.4% | 7% | 67% | 77.4% (active) | -3% | 28% | 51.3%
COc1ccc2c3c(c4cc(OC)c(OC)cc4c2c1)CN1CCC[C@H]1[C@@H]3O | 19% | 99% (active) | 89.4% (active) | 7 | 99% (active) | 90.6% (active) | 97% (active) | 98% (active) | 91.1% (active) | 90% (active) | 97% (active) | 88.2% (active) | 95% (active) | 98% (active) | 89.7% (active) | 98% (active) | 97% (active) | 89.2% (active)
O=C1c2ccccc2C(=O)c2cc(O)ccc21 | 34% | 91% (active) | 84.8% (active) | -13 | 77% (active) | 56.1% | 2% | 82% (active) | 69% | 11% | 54% | 64.4% | 44% | 84% (active) | 80.3% (active) | 15% | 87% (active) | 85% (active)
Cc1ccc(S(=O)(=O)OCCc2ccc(Cl)cc2)cc1 | -10% | -21% | -19.6% | -11 | -13% | -10.3% | -6% | 41% | -10.4% | -15% | -20% | -16.5% | 9% | 22% | 71.2% (active) | -14% | -12% | -7.75%
C1Cc2c3c4c(c5c2C(C1)CCC5)CCCC4CCC3 | -5% | 8% | -11.5% | 1 | 17% | 10.3% | -1% | 13% | 0% | 3% | -1% | 34.2% | 15% | 8% | -0.85% | -1% | 10% | -2.25%
OCCc1cccc2ccc3ccccc3c12 | 0% | 62% | 85.9% (active) | -1 | 55% | 92.8% (active) | -4% | 59% | 94.2% (active) | -1% | 59% | 88.2% (active) | 1% | 66% | 90.4% (active) | 2% | 66% | 91.8% (active)
Cn1c2c(c3ccccc31)CCN(CCN1CCN(c3ccccc3)CC1)C2=O | 30% | 31% | 71.9% (active) | 21 | 29% | 43% | 28% | 37% | 79% (active) | 26% | 24% | 60.6% | 32% | 43% | 67.5% | 32% | 35% | 59.8%
CCN(CC)CCNc1ccc(C)c2sc3c(OC)cccc3c(=O)c12 | 1% | 22% | 74.6% (active) | -1 | 4% | 9.75% | -3% | 22% | 25.6% | -2% | 8% | -2.4% | -1% | 11% | 23.4% | -5% | 36% | 11.8%
C=CC1(C)CCC2C(=CCC3C2(C)CC(O)C(O)C3(C)COC2OC(CO)C(O)C(O)C2O)C1 (stereo not given) | 1% | 99% (active) | 93.1% (active) | -1 | 100% (active) | 94.1% (active) | -1% | 99% (active) | 94.1% (active) | 1% | 99% (active) | 90.5% (active) | 0% | 99% (active) | 93.6% (active) | 0% | 82% (active) | -41.4%
CCCCCc1cc(C(=O)OC/C(C)=N/O)c2ccccc2n1 | -5% | 90% (active) | 97.2% (active) | -9 | 95% (active) | 97.5% (active) | -6% | 91% (active) | 96.5% (active) | -5% | 92% (active) | 83.2% (active) | -6% | 93% (active) | 97.8% (active) | -6% | 93% (active) | 97.4% (active)
COc1cccc(/C=N/N(C)C)c1O | 0% | 29% | 56% | -6 | -17% | 9.05% | -2% | 21% | -1.75% | 0% | -8% | 11.4% | 12% | 29% | 1.4% | 7% | 28% | 19.6%
